Experiment [1] has as its target Estrogen receptor (Homo sapiens) (UniProt P03372). In words: qHTS assay for small molecule agonists of estrogen receptor alpha signaling (AID 588514; calls by dose curve;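 further: 0% = vehicle only and 100% = reference agonist; nearly all actives have a fitted effect of over 70% in size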). The gist of the method:
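ER-alpha-UAS-bla GripTite HEK 293 cells in medium with 2% charcoal/dextran-treated FBS were treated with compound titrations at 37 C for 18 hrs; beta-lactamase reporter read by CCF4 fluorescence after 2 hrs at RT.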

The target of experiment [2] is Glucocorticoid receptor (Homo sapiens) (UniProt P04150). In words: qHTS assay for small molecule agonists of glucocorticoid receptor signaling (AID 588532; active means well fitted curve in the direction sought with a large enough effect in the signal ratio, with a control signal flat; the % refers to the signal ratio;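 further: 100% = dexamethasone at 0.1 µM and 0% = DMSO only wells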). To be noted: HeLa MMTV-bla, beta-lactamase ratio, agonist, 18 h; activation: stronger effect = higher value, percent of dexamethasone control, DMSO zero. The gist of the method:
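MMTV-bla HeLa, beta-lactamase reporter; medium with 1% charcoal/dextran-stripped FBS; cpds up to 92 uM, 18 h, 37 C; CCF4 readout 460/530 nm; Hill fit → EC50, efficacy vs 0.1 uM dexamethasone = 100%.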

The target of experiment [3] is Peroxisome proliferator-activated receptor delta (Homo sapiens) (UniProt Q03181). The experiment is described as follows: qHTS assay for small molecule agonists of peroxisome proliferator-activated receptor delta signaling (AID 588534; calls by dose curve;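 further: 0% = DMSO basal wells and 100% = positive control agonist at 10 µM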). The essentials:
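Cell-based beta-lactamase reporter assay run in agonist mode: cells seeded and incubated 5 hrs at 37 C, compounds added and incubated 18 hrs at 37 C. CCF4 dye fluorescence read after 2 hrs at RT; EC50 and efficacy from Hill fits.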

The nature of experiment [4]: qHTS assay for small molecule antagonists of peroxisome proliferator-activated receptor delta signaling (AID 588535; active means well fitted inhibition curve with a large enough effect in the signal ratio, with a control signal flat, not every such curve was filed as active; the % refers to the signal ratio;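 on max response: cells co-treated with a PPAR-delta agonist as stimulator during compound exposure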). To be noted: HEK293T PPARd-UAS-bla, beta-lactamase FRET ratio, 18 h; 460 nm channel. The gist of the method: (§1)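 GeneBLAzer PPAR-delta-UAS-bla HEK293T cells in medium with 2% charcoal/dextran FBS were preincubated 5 hrs at 37 C, then given compounds, incubated 18 hrs at 37 C, and read by CCF4 beta-lactamase fluorescence; IC50 from Hill fits.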

Experiment [5] concerns the target Peroxisome proliferator-activated receptor delta (Homo sapiens) (UniProt Q03181). Described as above. The essentials: as §1
In experiment [6] the target is Peroxisome proliferator-activated receptor gamma (Homo sapiens) (UniProt P37231). The experiment is described as follows: qHTS assay for small molecule agonists of peroxisome proliferator-activated receptor gamma signaling (AID 588536; active means well fitted curve in the direction sought with a large enough effect in the signal ratio, with a control signal flat, not every such curve was filed as active; the % refers to the signal ratio;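 further: 0% = DMSO basal wells and 100% = rosiglitazone at 2 µM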). The essentials:
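PPAR-gamma-UAS-bla HEK293 cells in medium with 1% charcoal/dextran-treated FBS were exposed to compounds for 16 h at 37 C. Beta-lactamase activity was read with CCF4 substrate (405 nm excitation, 460/530 nm emission).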

Experiment [7] deals with Retinoic acid receptor RXR-alpha (Homo sapiens) (UniProt P19793). The experiment is described as follows: qHTS assay for small molecule agonists of retinoid X receptor alpha signaling (AID 588544; calls by dose curve;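 further: 0% = DMSO basal wells and 100% = reference agonist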).
For experiment [8], the target named is Thyroid hormone receptor beta (Homo sapiens) (UniProt P10828). In words: qHTS assay for small molecule agonists of thyroid hormone receptor beta signaling (AID 588545; calls by dose curve;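 further: 0% = DMSO only and 100% = 10 nM T3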). The essentials:
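TR-UAS-bla GripTite HEK 293 cells (2500/well, medium with 2% charcoal/dextran FBS) were treated in agonist mode for 18 h at 37 C, titrated. Beta-lactamase was read by CCF4 ratio after 2 h; normalized to 10 nM T3 (100%) and DMSO, Hill-fitted for EC50 and efficacy.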

Experiment [9] in a line: qHTS assay for small molecule antagonists of retinoid X receptor alpha signaling (AID 588546; active means well fitted inhibition curve with a large enough effect in the signal ratio, with a control signal flat, not every such curve was filed as active; the % refers to the signal ratio;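 further: cells stimulated with 9-cis-retinoic acid as agonist; on the % scale 0 is the no-effect control and ±100 the full control effect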). The conditions noted are these: HEK293T RXRa-UAS-bla, beta-lactamase ratio, antagonist mode; measured here: W530 green channel, cytotoxicity proxy. The gist of the method:
(§2)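 Beta-lactamase reporter inhibition, read as CCF4 fluorescence ratio (ex 405, em 460/530 nm) after 2 h at RT. HEK293T UAS-bla cells, 2500/well, were stimulated with 9-cis-RA at 500 or 100 nM final alongside test compound for 18 h at 37 C.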

For experiment [10], the target named is Retinoic acid receptor RXR-alpha (Homo sapiens) (UniProt P19793). The description is as above. To be noted: HEK293T RXRa-UAS-bla, beta-lactamase ratio, antagonist mode. The gist of the method: as §2
Experiment [11] concerns the target Thyroid hormone receptor beta (Homo sapiens) (UniProt P10828). In words: qHTS assay for small molecule antagonists of thyroid hormone receptor beta signaling (AID 588547; active means well fitted inhibition curve with a large enough effect in the signal ratio, with a control signal flat, not every such curve was filed as active; the % refers to the signal ratio; further: potency means the concentration at half of the fitted maximal effect;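 on activity change % (negative = inhibition): cells stimulated with 0.4 nM T3 agonist during compound exposure; series mostly up to about 77 µM; on the % scale 0 is the no-effect control and ±100 the full control effect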). The conditions noted are these: TR-UAS-bla HEK293, beta-lactamase ratio, antagonist mode, 18 h. The essentials: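 TR-UAS-bla GripTite HEK293 cells in 2% charcoal/dextran FBS medium were preincubated 4 h at 37 C, given compound (0.59 nM to 92 uM) plus 0.4 nM T3 (final) for 18 h, then CCF4 for 2 h at RT; Hill fit gave IC50.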

Experiment [12] can be described thus: qHTS assay for small molecule activators of the p53 signaling pathway (AID 651743; active means well fitted activation curve with a large enough effect in the signal ratio, not every such curve was filed as active; the % refers to the signal ratio; further: series mostly up to about 92 µM; % of control where 0% means no effect). To be noted: HCT-116 p53RE-bla, beta-lactamase FRET ratio, 16 h; activation: stronger effect = higher value. The essentials: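 p53RE-bla HCT-116 cells with a stably integrated beta-lactamase reporter under p53 response elements were plated, rested 5 hours at 37 C/5% CO2, then exposed to compounds in DMSO for 16 hours at 37 C. LiveBLAzer B/G FRET substrate was read after 2 hours at room temperature.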

Experiment [13] in a line: qHTS assay for environmental chemicals that activate the Aryl hydrocarbon Receptor (AhR) signaling pathway (AID 651777). Further: % of control where 0% means no effect; nearly all actives have a fitted effect of over 15% in size. To be noted: 1A2-DRE human hepatoma cells, luciferase, 24 h; activation: stronger effect = higher value. The essentials:
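Luminescence (One-Glo, 30 min, room temperature) reports AhR-driven luciferase in stably transfected human hepatoma cells bearing DRE and CYP1A2 promoter. Cells (1,200/well) were treated with compound for 24 hr at 37 C in qHTS format.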

Experiment [14] deals with Peroxisome proliferator-activated receptor alpha (Homo sapiens) (UniProt Q07869). In words: qHTS assay for small molecule agonists of the peroxisome proliferator-activated receptor alpha (PPARalpha) signaling pathway (AID 651778). Further: % of control where 0% means no effect. To be noted: PathHunter PPARalpha complementation, chemiluminescence, 6 h; max response: stronger effect = higher value. The essentials:
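Cells plated at 2,000/well and held overnight at 37 C, 5% CO2, then compound added by pin tool for 6 hr; after PathHunter detection reagent and 60 min at room temperature, chemiluminescence from enzyme complementation was read.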

Experiment [15] in a line: qHTS assay for small molecule agonists of the antioxidant response element (ARE) signaling pathway measured by Nrf2-dependant transcriptional activity (AID 720636; active means well fitted curve in the direction sought with a large enough effect in the repeat runs; an effect the other way counts as inactive or inconclusive; further: % of control where 0% means no effect). The essentials: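 Nrf2-dependent transcription read as ONE-Glo luciferase signal from ARE-luc HepG2 reporter cells after 16 hr compound treatment at 37 C, 5% CO2, in assay medium with 1% dialyzed FBS.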
Experiment [16] is described as follows: qHTS assay for small molecule agonists of the antioxidant response element (ARE) signaling pathway measured by Nrf2-dependant transcriptional activity - cell viability counter screen (AID 720653; active means well fitted curve in the direction sought with a large enough effect in the repeat runs; an effect the other way counts as inactive or inconclusive; further: on the % scale 0 is the no-effect control and ±100 the full control effect). To be noted: ARE-bla HepG2 viability, CellTiter-Glo ATP luminescence, 16 h; max response: stronger effect = lower value. The gist of the method: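 ARE-bla HepG2 cells (2,000/well) rested 5 hrs at 37C/5% CO2, then exposed to compounds in DMSO for 16 hrs. Viability was read in the same wells as intracellular ATP by luminescence, 30 min at room temperature after reagent addition.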

Experiment [17] is described as follows: qHTS assay for cell viability of the p53RE-bla HCT-116 cell line (AID 743292). Further: on the % scale 0 is the no-effect control and ±100 the full control effect; nearly all actives have a fitted effect of over 55% in size. The gist of the method: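 ATP-based luminescent viability (CellTiter-Glo, 30 min RT) after 16 h compound treatment at 37 C of p53RE-bla HCT-116 cells, seeded at 4,000 cells/well and rested 5 h before dosing.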
Experiment [18] addresses Nuclear receptor subfamily 1 group I member 2 (Rattus norvegicus) (UniProt Q9R1A7). The experiment is described as follows: qHTS assay for small molecule activators of the rat pregnane X receptor (rPXR) signaling pathway (AID 651751; call rule not given here; further: 0% is about no effect). The conditions noted are these: rPXR reporter cells, luciferase (One-Glo), 24 h.
The nature of experiment [19]: qHTS assay for cell viability of HEK293 cells (AID 743288). Further: on the % scale 0 is the no-effect control and ±100 the full control effect; nearly all actives have a fitted effect of over 50% in size. To be noted: ATP luminescence (CellTiter-Glo), 18 h; max response: stronger effect = lower value. The essentials:
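Parental HEK293 cells were seeded at 2,000 cells/well, rested at least 5 h at 37 C, then exposed to compounds in DMSO for 18 h at 37 C. Viability was read as ATP-dependent luciferase luminescence after 30 min at room temperature.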

The target in experiment [20] is Glucocorticoid receptor (Homo sapiens) (UniProt P04150). The experiment is described as follows: qHTS assay for small molecule antagonists of glucocorticoid receptor signaling (AID 588533; active means well fitted inhibition curve with a large enough effect in the signal ratio, with a control signal flat, not every such curve was filed as active; the % refers to the signal ratio;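 further: cells stimulated with 2 nM dexamethasone as agonist; on the % scale 0 is the no-effect control and ±100 the full control effect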). The essentials:
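Antagonist-mode qHTS: compound titrations added to GRE-bla HeLa cells, then dexamethasone 2 nM final; 18 h, 37 C. CCF4 FRET fluorescence normalized to dexamethasone and DMSO; IC50 from Hill fit.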

Molecules are shown by their SMILES. Records with an inconclusive call do not appear. Active and inactive are the calls of the source. Unless noted, the call rests on the fitted dose curve; in most records, active means well fitted curve in the direction sought with a large enough effect; inconclusive means small, poorly fitted or top-dose-only effect, or another doubt; inactive means no such curve, though single readings can be large; an effect the other way counts as inactive or inconclusive.

Sequence of Nuclear receptor subfamily 1 group I member 2 (Rattus norvegicus) (Q9R1A7 whole entry, looked up): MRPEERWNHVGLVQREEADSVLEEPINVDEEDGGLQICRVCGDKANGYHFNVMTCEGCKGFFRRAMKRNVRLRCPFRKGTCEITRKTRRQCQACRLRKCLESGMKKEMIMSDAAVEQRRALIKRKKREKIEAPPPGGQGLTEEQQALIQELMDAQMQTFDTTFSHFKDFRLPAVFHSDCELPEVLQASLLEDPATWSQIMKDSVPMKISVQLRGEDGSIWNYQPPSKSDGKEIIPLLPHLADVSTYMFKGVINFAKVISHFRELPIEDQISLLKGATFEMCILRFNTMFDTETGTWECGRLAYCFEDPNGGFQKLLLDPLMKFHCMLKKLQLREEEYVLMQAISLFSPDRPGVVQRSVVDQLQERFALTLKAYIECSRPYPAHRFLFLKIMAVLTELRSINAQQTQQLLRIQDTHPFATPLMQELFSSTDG
Sequence of Peroxisome proliferator-activated receptor gamma (Homo sapiens) (P37231 whole entry, looked up): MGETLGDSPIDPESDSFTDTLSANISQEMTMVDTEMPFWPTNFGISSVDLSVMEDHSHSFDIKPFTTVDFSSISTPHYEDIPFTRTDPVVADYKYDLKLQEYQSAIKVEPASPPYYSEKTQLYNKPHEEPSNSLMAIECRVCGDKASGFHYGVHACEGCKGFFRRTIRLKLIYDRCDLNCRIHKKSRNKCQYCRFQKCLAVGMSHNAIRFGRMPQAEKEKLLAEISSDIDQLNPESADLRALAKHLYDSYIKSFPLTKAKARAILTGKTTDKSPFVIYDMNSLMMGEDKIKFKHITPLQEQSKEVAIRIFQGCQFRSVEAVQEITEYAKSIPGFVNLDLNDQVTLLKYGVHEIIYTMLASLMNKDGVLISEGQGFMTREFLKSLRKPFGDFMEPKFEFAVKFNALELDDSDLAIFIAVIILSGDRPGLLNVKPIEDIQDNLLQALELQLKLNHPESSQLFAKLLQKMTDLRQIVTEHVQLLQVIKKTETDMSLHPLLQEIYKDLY
Sequence of Thyroid hormone receptor beta (Homo sapiens) (P10828 whole entry, looked up): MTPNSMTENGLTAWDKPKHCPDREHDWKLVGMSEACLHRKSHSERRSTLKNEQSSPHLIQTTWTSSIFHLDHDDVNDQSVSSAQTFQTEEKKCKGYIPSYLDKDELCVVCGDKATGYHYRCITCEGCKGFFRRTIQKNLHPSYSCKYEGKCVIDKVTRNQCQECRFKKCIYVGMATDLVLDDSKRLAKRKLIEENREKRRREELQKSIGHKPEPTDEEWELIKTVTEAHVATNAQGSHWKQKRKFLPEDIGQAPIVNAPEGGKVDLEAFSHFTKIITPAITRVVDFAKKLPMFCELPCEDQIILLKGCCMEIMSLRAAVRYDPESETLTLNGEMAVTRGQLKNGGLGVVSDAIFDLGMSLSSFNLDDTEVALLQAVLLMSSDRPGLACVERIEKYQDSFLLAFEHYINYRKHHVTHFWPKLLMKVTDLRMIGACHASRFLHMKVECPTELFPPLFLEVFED
Sequence of Peroxisome proliferator-activated receptor delta (Homo sapiens) (Q03181 whole entry, looked up): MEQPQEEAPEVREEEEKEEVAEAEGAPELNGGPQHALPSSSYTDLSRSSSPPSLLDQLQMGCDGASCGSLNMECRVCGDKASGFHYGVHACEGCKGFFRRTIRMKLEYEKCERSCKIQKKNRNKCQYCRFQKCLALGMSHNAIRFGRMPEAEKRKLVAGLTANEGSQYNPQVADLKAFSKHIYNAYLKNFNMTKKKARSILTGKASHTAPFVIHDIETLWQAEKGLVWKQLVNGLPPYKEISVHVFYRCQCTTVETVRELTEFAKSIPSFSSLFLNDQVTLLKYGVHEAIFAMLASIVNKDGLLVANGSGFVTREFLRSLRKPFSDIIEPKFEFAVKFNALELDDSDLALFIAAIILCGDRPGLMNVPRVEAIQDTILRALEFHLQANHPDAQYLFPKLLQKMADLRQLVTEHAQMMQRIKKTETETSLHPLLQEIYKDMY
Sequence of Glucocorticoid receptor (Homo sapiens) (P04150 whole entry, looked up): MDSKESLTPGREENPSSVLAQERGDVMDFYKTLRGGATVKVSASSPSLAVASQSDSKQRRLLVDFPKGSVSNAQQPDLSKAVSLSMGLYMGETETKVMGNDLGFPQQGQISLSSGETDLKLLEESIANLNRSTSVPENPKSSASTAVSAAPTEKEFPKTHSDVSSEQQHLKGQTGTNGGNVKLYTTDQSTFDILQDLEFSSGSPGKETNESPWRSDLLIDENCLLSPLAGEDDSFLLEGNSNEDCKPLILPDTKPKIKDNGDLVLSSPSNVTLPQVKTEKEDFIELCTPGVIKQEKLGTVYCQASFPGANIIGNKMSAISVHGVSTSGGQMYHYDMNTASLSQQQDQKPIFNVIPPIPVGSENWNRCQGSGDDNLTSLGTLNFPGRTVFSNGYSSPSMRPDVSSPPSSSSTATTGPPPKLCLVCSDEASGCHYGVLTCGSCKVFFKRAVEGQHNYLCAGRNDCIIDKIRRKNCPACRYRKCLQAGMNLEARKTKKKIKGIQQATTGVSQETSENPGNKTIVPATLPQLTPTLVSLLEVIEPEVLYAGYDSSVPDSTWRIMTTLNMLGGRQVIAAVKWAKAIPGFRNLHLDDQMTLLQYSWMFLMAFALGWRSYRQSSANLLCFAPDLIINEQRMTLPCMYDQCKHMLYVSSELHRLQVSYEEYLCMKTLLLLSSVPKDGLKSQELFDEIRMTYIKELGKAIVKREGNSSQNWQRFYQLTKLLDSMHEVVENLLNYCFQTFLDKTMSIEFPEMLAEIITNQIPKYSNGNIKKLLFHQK
Sequence of Peroxisome proliferator-activated receptor alpha (Homo sapiens) (Q07869 whole entry, looked up): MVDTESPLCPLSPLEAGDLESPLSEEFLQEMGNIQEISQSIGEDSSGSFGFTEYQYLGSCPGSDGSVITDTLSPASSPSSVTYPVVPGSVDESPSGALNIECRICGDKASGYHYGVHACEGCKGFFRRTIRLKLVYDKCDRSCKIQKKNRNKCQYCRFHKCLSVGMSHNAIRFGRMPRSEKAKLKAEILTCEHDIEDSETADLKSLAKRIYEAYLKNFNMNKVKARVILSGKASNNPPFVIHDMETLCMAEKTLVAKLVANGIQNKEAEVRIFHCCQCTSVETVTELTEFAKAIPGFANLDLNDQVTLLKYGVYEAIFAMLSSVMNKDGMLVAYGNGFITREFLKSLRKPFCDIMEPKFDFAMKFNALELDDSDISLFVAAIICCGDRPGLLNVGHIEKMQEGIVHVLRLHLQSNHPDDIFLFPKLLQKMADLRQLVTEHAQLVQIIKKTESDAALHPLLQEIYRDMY
Sequence of Retinoic acid receptor RXR-alpha (Homo sapiens) (P19793 whole entry, looked up): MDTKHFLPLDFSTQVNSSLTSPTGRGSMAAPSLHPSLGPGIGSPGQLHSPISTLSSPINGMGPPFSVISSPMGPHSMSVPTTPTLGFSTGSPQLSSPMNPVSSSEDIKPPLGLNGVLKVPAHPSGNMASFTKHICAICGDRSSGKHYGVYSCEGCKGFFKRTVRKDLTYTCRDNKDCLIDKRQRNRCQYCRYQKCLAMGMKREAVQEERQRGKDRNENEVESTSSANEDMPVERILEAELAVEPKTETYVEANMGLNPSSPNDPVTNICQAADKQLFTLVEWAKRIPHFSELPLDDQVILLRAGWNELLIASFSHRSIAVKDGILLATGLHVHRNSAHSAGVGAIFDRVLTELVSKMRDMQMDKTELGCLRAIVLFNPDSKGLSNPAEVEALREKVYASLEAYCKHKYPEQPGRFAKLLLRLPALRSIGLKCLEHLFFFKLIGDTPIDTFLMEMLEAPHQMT
Sequence of Estrogen receptor (Homo sapiens) (P03372 whole entry, looked up): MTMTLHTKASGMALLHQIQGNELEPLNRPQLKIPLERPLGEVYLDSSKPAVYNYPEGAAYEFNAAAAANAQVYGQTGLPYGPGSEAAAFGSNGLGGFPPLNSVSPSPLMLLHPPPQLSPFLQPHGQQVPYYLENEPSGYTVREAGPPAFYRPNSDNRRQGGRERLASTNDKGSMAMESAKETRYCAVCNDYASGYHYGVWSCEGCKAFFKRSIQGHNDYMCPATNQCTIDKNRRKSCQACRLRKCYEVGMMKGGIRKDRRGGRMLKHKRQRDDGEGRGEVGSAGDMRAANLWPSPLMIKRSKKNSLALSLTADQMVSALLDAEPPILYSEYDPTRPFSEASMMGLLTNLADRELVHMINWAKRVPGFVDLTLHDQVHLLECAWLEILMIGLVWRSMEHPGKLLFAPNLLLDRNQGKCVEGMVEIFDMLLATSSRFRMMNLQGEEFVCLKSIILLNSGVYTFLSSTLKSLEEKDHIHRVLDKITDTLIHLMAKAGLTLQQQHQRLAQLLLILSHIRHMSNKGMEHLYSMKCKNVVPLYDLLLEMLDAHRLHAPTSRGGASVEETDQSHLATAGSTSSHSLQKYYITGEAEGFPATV

With `N#CN=C1SCCN1Cc1ccc(Cl)nc1`, the Potency entry in [1], in [5], in experiment [6], in experiment [7], in experiment [8] and in experiment [15] was “inactive” throughout. In addition, in experiment [17], the Potency entry was “inactive”. The figures for the activation in experiment [2], in experiment [12] and in experiment [13] were 0.0374% (inactive), 1.82% (inactive) and 1.96% (inactive), respectively. For the same compound, in [3], the call was inactive. For the same compound, the max response in experiment [4] is 8.04%; in experiment [9] it was -7.22%; in [10] it was -3.64% (inactive); in [14], -1.13% (inactive); in [16], -4.44% (inactive); in experiment [18] it was 2.62% (inactive). Also, the activity change % (negative = inhibition) in [11] was -1.19% (inactive).
As to `CC1=C(C(=O)Nc2ccccc2)S(=O)(=O)CCO1`, the Potency entry in [1], in [6], in [8] and in experiment [17] was “inactive” in each case. In addition, the Potency in experiment [11] was 39.8 µM (active). In addition, the activation in experiment [13] is -2.25% (inactive). The max response in [14] is -2.04% (inactive); in [19], -49.4% (inactive); in [18], -5.83% (inactive).
As to `CCCCNC(=O)OCC#CI`, the Potency result in experiment [1], in [8], in [15] and in experiment [17] was “inactive” each time. Besides, the outcome in experiment [3] was inactive. The max response is 2.86% in [9], -22.6% (inactive) in experiment [10] and -2.4% (inactive) in experiment [14]. The values for the activation in [12] and in experiment [13] were -1.36% (inactive) and -10.9% (inactive), respectively.
As for `CCCCOCN(C(=O)CCl)c1c(CC)cccc1CC`, the Potency entry in [1], in [8] and in [17] was “inactive” each time. Besides, the outcome in [3] was inactive. The activity change % (negative = inhibition) in experiment [11] was -14.9% (inactive). Also, the activation in experiment [12] was -3.79% (inactive); in [13], -2.46% (inactive). Moreover, the max response in experiment [14] was 0.0844% (inactive); in [16] it was -23.8% (inactive); in experiment [19] it was -23.1% (inactive); in experiment [18] it was 3.67% (inactive).
Consider `COC[C@H](C)N(C(=O)CCl)c1c(C)csc1C`, for which the Potency result in [1], in [20], in experiment [5], in [6], in experiment [8] and in experiment [17] was “inactive” each time. Further, the values for the activation in experiment [2], in [12] and in experiment [13] were -4.92% (inactive), -5.41% (inactive) and -2.7% (inactive), respectively. For the same compound, the call in experiment [3] was inactive. The max response is -36.8% in experiment [4]; -0.446% in experiment [9]; -19.4% (inactive) in experiment [10]; -0.842% (inactive) in experiment [14]; 0.25% (inactive) in experiment [16]; -14.5% (inactive) in experiment [19]. Besides, in [18], the max response was 0.618% (inactive). Further, in experiment [11], the activity change % (negative = inhibition) is -22.8% (inactive).

The values above are taken from PubChem BioAssay (NCATS).
